Screening results from PubChem.
The list is not random: actives were taken first. Their share in the collection is about 11%.
JMJD2A Tudor inh = inhibitors of human JMJD2A Tudor domain; O75164; AlphaScreen JMJD2A-Tudor / H3K4me3 peptide binding; Potency, µM (series often up to 114 µM), without a hit: at the highest dose activity change, negative = inhibition, actives largely listed as inhibitors; 390,000 compounds, 4.4% hits; AID 504339; note: % is set by controls: 0 for no effect and ±100 for the full control effect; nearly all actives have a fitted effect of over 50% in size
BAZ2B inh = blocks human BAZ2B | AID 504333 | 360,000 compounds, 4.4% hits | AlphaScreen BAZ2B-H3K14Ac peptide displacement | Potency, µM (doses to about 114 µM), without a hit: at the top dose activity change, negative = inhibition, actives largely listed as inhibitors; note: % is set by controls: 0 for no effect and ±100 for the full control effect; nearly all actives have a fitted effect of over 60% in size
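AlphaScreen displacement of biotin-H3(5-23)K14Ac peptide (50 nM final) from BAZ2B (50 nM final) in PBS pH 7.4, 0.01% Tween-20; complex preformed 30 min RT, then compounds (top 110 uM) 30 min RT, beads 20 min dark.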
HP1b binding inh = blocks HP1-beta chromodomain binding to methylated histone tails | P83916 | AlphaScreen HP1-beta / biotin-H3K9me3 peptide binding | Potency, µM (titrated, usually from 114 µM), for inactives: at the highest dose activity change, negative = inhibition, most hits filed as inhibitors | 390,000 compounds, 0.56% hits | AID 540317; note: nearly all actives have a fitted effect of over 70% in size
Target sequence (P83916 whole entry, looked up): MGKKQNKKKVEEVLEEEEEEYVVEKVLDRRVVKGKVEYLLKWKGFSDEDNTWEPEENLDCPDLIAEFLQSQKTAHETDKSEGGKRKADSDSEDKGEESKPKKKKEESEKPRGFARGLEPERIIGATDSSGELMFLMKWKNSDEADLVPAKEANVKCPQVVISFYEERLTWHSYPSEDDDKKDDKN
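AlphaScreen: HP1-beta (50 nM) preformed 30 min with biotin-H3(1-18)K9me3 peptide (50 nM) in PBS pH 7.4, 0.01% Tween-20. Compound added for 30 min at RT, then streptavidin donor/nickel chelate acceptor beads (10 ug/mL) for 30 min.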
L3MBTL1 block = inhibitors of human L3MBTL1. Q9Y468. AlphaScreen L3MBTL1–H3K9me1 peptide binding. Potency, µM (top dose mostly 57.1 µM), for the others: top-dose activity, negative = inhibition, actives largely listed as inhibitors. 230,000 compounds, 0.66% hits. AID 485360; note: % is set by controls: 0 for no effect and ±100 for the full control effect; nearly all actives have a fitted effect of over 60% in size
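L3MBTL1 (50 nM) pre-complexed 30 min with biotinylated H3(1-15)K9me1 peptide (75 nM), then compounds added for 30 min at room temperature; AlphaScreen streptavidin donor/nickel chelate acceptor beads (10 ug/mL final) read after 30 min dark incubation.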
G9a inh = blocks human histone lysine methyltransferase G9a; Q96KQ7; G9a H3K9 monomethylation, AlphaScreen, 2 h; Potency, µM (titrated, usually from 102 µM), for inactives: at the highest dose activity, negative = inhibition, most hits filed as inhibitors; 350,000 compounds, 8.8% hits; AID 504332; note: % is set by controls: 0 for no effect and ±100 for the full control effect; nearly all actives have a fitted effect of over 75% in size
Target sequence (Q96KQ7 913-1193 limits assumed): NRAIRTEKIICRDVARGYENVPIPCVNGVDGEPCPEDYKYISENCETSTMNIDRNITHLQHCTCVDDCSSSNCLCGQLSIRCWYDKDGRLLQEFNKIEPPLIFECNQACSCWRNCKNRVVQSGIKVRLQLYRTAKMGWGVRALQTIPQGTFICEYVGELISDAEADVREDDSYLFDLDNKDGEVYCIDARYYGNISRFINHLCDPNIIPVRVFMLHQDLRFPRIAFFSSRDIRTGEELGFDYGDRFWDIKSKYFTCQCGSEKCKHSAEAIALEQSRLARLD
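AlphaScreen detection with an anti-monomethyl H3K9 antibody quantified product after a 2 h room-temperature reaction containing 500 nM biotinylated H3K9 peptide, 20 µM SAM and 20 nM enzyme, which had been preincubated 15 min with compound.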
* marks the source's active call; other numbers are inactive results; [ ] = another dose, or the depositor's remark. Calls come from the whole dose curve; as a rule, active = well fitted inhibition curve with a large enough effect; inconclusive = small, poorly fitted or top-dose-only effect; inactive = no such curve, though single readings can be large or run the other way. Potency is the fitted concentration of half-maximal effect.

What do the screens show for `Cc1cc(C)c(S(=O)(=O)NCc2csc(-c3ccccc3)n2)c(C)c1`?
JMJD2A Tudor inh: 7%; BAZ2B inh: 26%; HP1b binding inh: 50%; G9a inh: 25%[59 µM]

What do the screens show for `c1ccc2c(NCCc3c[nH]c4ccccc34)c3ccccc3nc2c1`?
JMJD2A Tudor inh: 50µM*; BAZ2B inh: 35µM*; HP1b binding inh: -7%; G9a inh: -11%[2.33 µM]

How did CCc1cc(SC#N)cc(C)c1NC(=O)CCl do in these assays?
JMJD2A Tudor inh: -5%; BAZ2B inh: -24%; HP1b binding inh: 47%; L3MBTL1 block: -8%; G9a inh: 40µM*

How did COc1cc(/C=N\NC(=O)CC#N)ccc1OC/C=C/c1ccccc1 do in these assays?
JMJD2A Tudor inh: 79µM*; BAZ2B inh: 56µM*; HP1b binding inh: 33%; G9a inh: 15%

Results for C1=C(c2ccccc2)N2CCN=C2S1 ?
JMJD2A Tudor inh: -12%; BAZ2B inh: -2%; HP1b binding inh: 21%; G9a inh: -36%[59 µM]

Results for CCOc1ccc(N=C(/C(C(=O)C(=O)N2CCOCC2)=C(\O)c2ccccc2)c2ccccc2)cc1 ?
JMJD2A Tudor inh: -17%; BAZ2B inh: -29%; HP1b binding inh: 13%; L3MBTL1 block: 0%; G9a inh: 50µM*

Results for CC1CCc2c(sc(NC(=O)Cn3cnc([N+](=O)[O-])n3)c2C(N)=O)C1 (centres undefined) ?
JMJD2A Tudor inh: -19%; HP1b binding inh: 25%; L3MBTL1 block: -1%; G9a inh: -26%

Results for Cc1c(Cl)cccc1NC(=O)CC(c1cccs1)N1Cc2ccccc2C1=O (centres undefined) ?
JMJD2A Tudor inh: 0%; BAZ2B inh: -18%; HP1b binding inh: 46%; G9a inh: -17%[59 µM]

How did O=C1C(=O)N(CCN2CCOCC2)C(c2cccc(Cl)c2)/C1=C(\O)c1ccc2c(c1)OCCO2 (centres undefined) do in these assays?
JMJD2A Tudor inh: -16%; BAZ2B inh: inconclusive; HP1b binding inh: 5%; G9a inh: 35µM*

What do the screens show for `COc1ccc(C2=C(C)C(=NCCCN3CCN(c4cc(Cl)ccc4C)CC3)NS2(=O)=O)cc1`?
JMJD2A Tudor inh: -13%; BAZ2B inh: -13%; HP1b binding inh: 0%; G9a inh: -30%[59 µM]

How did COCCn1c(SCC(=O)Nc2cccc(C)c2C)nc2c(oc3ccccc32)c1=O do in these assays?
JMJD2A Tudor inh: -5%; BAZ2B inh: -2%; HP1b binding inh: 40%; G9a inh: 13%[59 µM]

What do the screens show for `NS(=O)(=O)c1ccc(NC(=S)NC(=O)c2ccc(Br)o2)cc1`?
JMJD2A Tudor inh: -26%[11.4 µM]; BAZ2B inh: -17%; HP1b binding inh: -17%; L3MBTL1 block: -1%; G9a inh: inconclusive

How did C=CCN1C(=O)c2ccc(C(=O)N(C)CC(=O)Nc3c(C)cccc3C)cc2C1=O do in these assays?
JMJD2A Tudor inh: -8%; BAZ2B inh: 1%; HP1b binding inh: 8%; L3MBTL1 block: 4%; G9a inh: 50µM*

How did Cn1c(=S)[nH]c2scc(-c3cccs3)c2c1=O do in these assays?
JMJD2A Tudor inh: inconclusive; BAZ2B inh: -17%; HP1b binding inh: -13%; L3MBTL1 block: 38%; G9a inh: 10µM*

Results for Cc1ccc(C2C(C#N)=C(N)Oc3n[nH]c(-c4cccs4)c32)s1 (centres undefined) ?
JMJD2A Tudor inh: -18%; BAZ2B inh: inconclusive; HP1b binding inh: 10%; L3MBTL1 block: 0%; G9a inh: 50µM*

How did c1ccc2c(-c3[nH]ncc3CNCCCn3ncc4ccccc43)cccc2c1 do in these assays?
JMJD2A Tudor inh: 20µM*; BAZ2B inh: inconclusive; HP1b binding inh: -17%; L3MBTL1 block: -15%

What do the screens show for `CN(Cc1ccccc1)C(=O)NC1CCCCC1`?
JMJD2A Tudor inh: -2%; BAZ2B inh: 45%; HP1b binding inh: 36%; L3MBTL1 block: -5%; G9a inh: 26%[59 µM]

What do the screens show for `CCc1cccc(NC(=O)C2CCN(C(=O)c3cnn(-c4ccccc4)c3-n3cccc3)CC2)c1`?
JMJD2A Tudor inh: -30%; BAZ2B inh: -18%; HP1b binding inh: 10%; G9a inh: -6%[59 µM]

What do the screens show for `O=C(c1cc(Br)ccc1O)N1CCN(S(=O)(=O)Cc2ccccc2)CC1`?
JMJD2A Tudor inh: -2%; BAZ2B inh: 6%; HP1b binding inh: 23%; L3MBTL1 block: 1%; G9a inh: 1%[12.7 µM]

What do the screens show for `COc1ccc(C(c2c(O)cc(C)n(Cc3ccco3)c2=O)N2CCCCC2)cc1OC` (centres undefined)?
JMJD2A Tudor inh: -9%; BAZ2B inh: 0%; HP1b binding inh: 19%[57 µM]; G9a inh: 0%[59 µM]

What do the screens show for `CSCCC(NC(=O)c1ccc(Cl)cc1Cl)C(=O)NNC(=O)c1ccncc1` (centres undefined)?
JMJD2A Tudor inh: -19%; BAZ2B inh: 5%; HP1b binding inh: 38%; L3MBTL1 block: 1%; G9a inh: 8%[12.7 µM]

Results for O=C(COC(=O)c1ccc2c(c1[N+](=O)[O-])C(=O)c1ccccc1C2=O)NC1CC1 ?
JMJD2A Tudor inh: -16%; BAZ2B inh: -10%; HP1b binding inh: 37%; L3MBTL1 block: -5%; G9a inh: 35µM*

What do the screens show for `CCC1CCC(N2CCN(c3ccc(F)cc3)CC2)CC1` (centres undefined)?
JMJD2A Tudor inh: -13%; BAZ2B inh: -38%; HP1b binding inh: 16%; L3MBTL1 block: -6%; G9a inh: 45µM*

Results for O=S(=O)(c1ccc(Cl)cc1)N(CCCN1CCOCC1)Cc1cccs1 ?
JMJD2A Tudor inh: 8.9µM*; BAZ2B inh: 50µM*; HP1b binding inh: 15%; G9a inh: 28µM*

How did O=S(=O)(Cc1ccccc1)N1CCN(Cc2c(F)cccc2Cl)CC1 do in these assays?
JMJD2A Tudor inh: 0%; BAZ2B inh: -2%; HP1b binding inh: 23%; L3MBTL1 block: -1%; G9a inh: 35µM*

Results for COc1ccc(NC(=O)C2CCCN2S(=O)(=O)c2ccc(Cl)cc2)cc1 (centres undefined) ?
JMJD2A Tudor inh: 9%; BAZ2B inh: 4%; HP1b binding inh: 35%; G9a inh: -38%

What do the screens show for `CCc1cccc2c(C(=O)CSc3nnc(-c4ccncc4)n3C)c[nH]c12`?
JMJD2A Tudor inh: -9%; BAZ2B inh: -33%; HP1b binding inh: 32%; L3MBTL1 block: -10%; G9a inh: 32µM*

Results for COc1ccc2[nH]cc(CCNC(=O)Nc3ccccc3)c2c1 ?
JMJD2A Tudor inh: inconclusive; BAZ2B inh: -38%; HP1b binding inh: -25%; G9a inh: -26%

Results for COc1cccc(CNC(=O)CCn2c(=O)c3cccn3c3ccc(F)cc32)c1OC ?
JMJD2A Tudor inh: -19%; BAZ2B inh: 2%; HP1b binding inh: 35%; G9a inh: 10%[59 µM]
